Results reported in PubChem BioAssay (Tox21).
Where “and” joins values, the source holds several entries; their conditions need not be identical. Equal values may be shown once. Inconclusive results are not listed. Where a call stands in place of a potency, no number is given. A structure can be active in one record and inactive in another. Calls of active or inactive are those of the source. Unless noted, calls follow the shape of the dose curve; as a rule, active = well fitted curve in the direction sought with a large enough effect in the repeat runs; inconclusive = weak or mixed curves; inactive = no such curve, though single readings can be large; an effect the other way counts as inactive or inconclusive.

Key:
[1] = qHTS assay to identify small molecule agonists of the hypoxia (HIF-1) signaling pathway - cell viability counter screen (AID 1224844; calls by dose curve; also: nearly all actives have a fitted effect of over 50% in size; also: potency is read from the fitted curve at half-maximal effect)
How it was run: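 HRE-bla ME-180 cells in medium with 0.5% dialyzed FBS were preincubated 5 hrs at 37C, exposed to compounds for 17 hrs, then viability was read as CellTiter-Glo luminescence after 30 min at room temperature, in the reporter wells.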

[2] = qHTS assay to identify small molecule agonists of H2AX - cell viability counter screen (AID 1224847; calls by dose curve; also: nearly all actives have a fitted effect of over 30% in size; also: potency is read from the fitted curve at half-maximal effect)
How it was run: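 Wild-type CHO-K1 cells (10% FBS medium) were plated overnight at 37C, exposed to compounds at 15 concentrations for 3 hr at 37C (0.76% DMSO final), and viability was read as CellTiter-Glo luminescence after 30 min at room temperature.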

[3] = qHTS RealTime-Glo MT Cell Viability Assay in HepG2 cells - 24 hour (AID 1224867); also: nearly all actives have a fitted effect of over 50% in size; also: potency is read from the fitted curve at half-maximal effect
How it was run: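 HepG2 cells were seeded at 600 cells/well together with NanoLuc luciferase and a cell-permeant prosubstrate, preincubated 5 h at 37 C/5% CO2, then pin-dosed with compounds in DMSO. Nonlytic luminescence from viable cells was read at each time point.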

[4] = qHTS RealTime-Glo MT Cell Viability Assay in HEK293 cells - 32 hour (AID 1224868); also: nearly all actives have a fitted effect of over 50% in size; also: potency is read from the fitted curve at half-maximal effect
How it was run: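 HEK293 cells were seeded at 600 cells/well together with NanoLuc luciferase and cell-permeant prosubstrate, preincubated 5 h at 37 C/5% CO2, then given compound in DMSO by pintool. Luminescence from viable-cell prosubstrate reduction was read repeatedly over 40 h.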

[5] = A CellTox Green Cytotoxicity Assay to monitor cytotoxicity in HEK293 cells - 0 hour (AID 1224869); also: nearly all actives have a fitted effect of over 50% in size
How it was run: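 HEK293 cells premixed with CellTox Green dye were seeded at 600 cells/well and left 5 h at 37 C/5% CO2 before pin transfer of 23 nL compound in DMSO. Fluorescence from dye bound to dead-cell DNA was read during 40 h treatment.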

[6] = qHTS RealTime-Glo MT Cell Viability Assay in HepG2 cells - 40 hour (AID 1224870); also: nearly all actives have a fitted effect of over 50% in size; also: potency is read from the fitted curve at half-maximal effect
How it was run: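 HepG2 cells mixed with RealTime-Glo MT reagents (NanoLuc plus cell-permeant prosubstrate) were seeded at 600 cells/well, incubated 5 h at 37 C/5% CO2, then pinned with compounds in DMSO; nonlytic luminescence tracked viability during 40 h treatment.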

[7] = qHTS assay to identify small molecule agonists of the hypoxia (HIF-1) signaling pathway (AID 1224846; active = well fitted activation curve with a large enough effect in the signal ratio in the repeat runs, not every such curve was filed as active; the % refers to the signal ratio)
How it was run: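 HRE-bla ME-180 cells (beta-lactamase reporter under hypoxia response element) were plated at 2,000 cells/well in medium with 0.5% dialyzed FBS, rested 5 hrs, then given compounds in DMSO for 17 hrs at 37C, 5% CO2. Reporter induction was read with CCF4-AM FRET substrate.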

[8] = qHTS assay to identify small molecule antagonists of the estrogen related receptor (ERR) signaling pathway from Tox21 library (AID 1224848); also: nearly all actives have a fitted effect of over 50% in size; also: potency is read from the fitted curve at half-maximal effect
How it was run: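 Screening used an ERR reporter line supplied by NTP, exposed for 18 h at 37 C to library compounds delivered in DMSO. Signal was luciferase luminescence developed with ONE-Glo at room temperature for 30 min.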

[9] = qHTS assay to identify small molecule agonists of the estrogen related receptor (ERR) signaling pathway from Tox21 library (AID 1224849; calls by dose curve; also: nearly all actives have a fitted effect of over 15% in size); details: ERR reporter cell line, ONE-Glo luciferase, 18 h
How it was run: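 ERR reporter cell line (NTP) seeded, rested 6 h at 37 C/5% CO2, then pinned with Tox21 compounds in DMSO. After 18 h at 37 C, ONE-Glo luciferase luminescence was read following 30 min at room temperature.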

[10] = qHTS assay to identify small molecule agonists of H2AX (AID 1224845; active = well fitted activation curve with a large enough effect in the signal ratio in the repeat runs, not every such curve was filed as active; the % refers to the signal ratio; also: potency is read from the fitted curve at half-maximal effect)
How it was run: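 Wild-type CHO-K1 cells plated overnight, then exposed 3 hr at 37C to compounds at 15 concentrations (0.76% DMSO). Lysed, then HTRF anti-pH2AX(S139)-cryptate/anti-H2AX-d2 detection after 24 hr at room temperature; emissions 665 and 620 nm.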

[11] = at 92.4 µM (top of the series) unless noted

Structure (SMILES) | Potency [1] | Potency [2] | Potency [3] | Potency [4] | Potency [5] | Potency [6] | outcome [7] | Potency [8] | activity change, positive = activation [9, 11] | Potency [10] | activity change, positive = activation ([9]; at 42.5 µM (top of the series)) | activity change, positive = activation ([9]; at 92.4 µM (top of the series))
CN(C)S(=O)(=O)N(SC(F)(Cl)Cl)c1ccccc1 | 19.5 µM (active) | 89.8 µM (active) | 11 µM (active) | 3.89 µM (active) | inactive | 9.77 µM (active) | – | – | – | – | – | –
O=[N+]([O-])c1ccc2ccc3cccc4ccc1c2c34 | 34.7 µM (active) | inactive | inactive | inactive | – | inactive | – | – | – | – | – | –
CCCCCCCCCC[N+](C)(C)CCCCCCCCCC | 27.5 µM (active) | 40.1 µM (active) | 7.76 µM (active) | 1.1 µM (active) | inactive | 7.76 µM (active) | – | – | – | – | – | –
CN(C)CCc1c[nH]c2cccc(O)c12 | inactive | inactive | inactive | inactive | inactive | inactive | – | – | – | – | – | –
[Hg+2].[I-].[I-] | 1.95 µM (active) | 8 µM (active) | 9.77 µM (active) | 3.09 µM (active) | inactive | 12.3 µM (active) | – | – | – | – | – | –
CN(C)c1ccc(N=Nc2ccccc2)cc1 | inactive | – | inactive | – | inactive | inactive | inactive | – | – | – | – | –
CCOP(=S)(OCC)OC(Cl)C(Cl)(Cl)Cl (configuration not stated) | inactive | inactive | inactive | inactive | inactive | inactive | – | inactive | 4.56% (inactive) | – | – | –
CCCCCCCCCCCCCCCCCCn1cc[n+](C)c1 | 43.4 µM (active) | 22.4 µM (active) | 34.5 µM (active) | 7.72 µM (active) | inactive | 21.7 µM (active) | – | 5.42 µM (active) | -74.3% (inactive) | – | – | –
Oc1ccc(C2(c3ccc(O)cc3)CCCCC2)cc1 | 52.1 µM (active) | – | inactive | 52.1 µM (active) | inactive | inactive | – | – | – | inactive | – | –
C1CCC2CCCCC2C1 (configuration not stated) | inactive | inactive | inactive | inactive | inactive | inactive | – | inactive | -0.0659% (inactive) | – | – | –
CC1(c2ccc(Oc3ccccc3)cc2)OC(=O)N(Nc2ccccc2)C1=O (configuration not stated) | 22 µM (active) | – | 49.3 µM (active) | 43.9 µM (active) | inactive | – | – | 2.45 µM (active) | -64.5% (inactive) | – | – | –
CN(C)C(=S)S | 1.41 µM (active) and 4.86 µM (active) and 4.36 µM (active) | – | inactive and 11 µM (active) | 11.2 µM (active) and 1.73 µM (active) and 11 µM (active) | inactive | inactive and 9.77 µM (active) | – | – | – | 29 µM (active) and 4.47 µM (active) | – | –
C[C@]12CC[C@H]3[C@@H](CCC4=CC(=O)CC[C@@]43C)[C@@H]1CC[C@@H]2O | inactive | inactive | inactive | 48.6 µM (active) | inactive | inactive | – | – | – | – | – | –
CCN(CC)c1c([N+](=O)[O-])cc(C(F)(F)F)c(N)c1[N+](=O)[O-] | inactive | 113 µM (active) | – | 19.5 µM (active) | inactive | inactive | inactive | – | – | – | – | –
OC(Cc1ccccc1Cl)(Cn1cncn1)C1(Cl)CC1 (configuration not stated) | inactive | – | inactive | 49 µM (active) | inactive | inactive | inactive | 48.6 µM (active) | -38.2% (inactive) | – | – | –
COP(=S)(OC)Oc1cc(Cl)c(Br)cc1Cl | inactive | – | inactive | inactive | inactive | inactive | – | – | – | inactive | – | –
COc1ccc(N)cc1N | inactive | 41.4 µM (active) and 54.4 µM (active) | inactive | 45 µM (active) | inactive | inactive | – | 63.1 µM (active) and 14.7 µM (active) | – | – | -34.8% (inactive) | -69.2% (inactive)
[CH3][Hg][Cl] | 10.9 µM (active) | 50.4 µM (active) | 10.9 µM (active) | 4.35 µM (active) | inactive | 10.9 µM (active) | – | – | – | – | – | –
O=C(O)C1C2CCC(O2)C1C(=O)O (configuration not stated) | inactive | – | inactive | – | inactive | inactive | – | inactive | 4.71% (inactive) | 102 µM (active) | – | –
O=c1ssc(Cl)c1Cl | 17.4 µM (active) | – | 21.9 µM (active) | 15.5 µM (active) | inactive | 21.9 µM (active) | – | – | -17.9% (inactive) | inactive | – | –
Cc1cc(SCc2sc(-c3ccc(C(F)(F)F)c(F)c3)nc2C)ccc1OCC(=O)O | 12.3 µM (active) | – | inactive | – | inactive | inactive | – | – | -21.2% (inactive) | inactive | – | –
c1cc[c]([Sb]([c]2ccccc2)[c]2ccccc2)cc1 | inactive | – | inactive | – | inactive | inactive | inactive | – | – | – | – | –
O=c1oc2ccccc2c(O)c1Cc1c(O)c2ccccc2oc1=O | inactive | inactive | inactive | inactive | inactive | inactive | – | – | -18.2% [at 42.5 µM] (inactive) | – | – | –
CCOP(=S)(OCC)SCCS(=O)(=O)CC | inactive | inactive | inactive | inactive | inactive | inactive | – | inactive | 1.7% (inactive) | – | – | –
